# Laboratory results: PubChem BioAssay (NCI)
# The panel holds about 79,000 compounds, 15% with a hit somewhere; the sample as a whole holds those more often. Unmarked numbers belong to inactive results. Calls of active or inactive are those of the source. No stated cut-off is given here; in the data, active means growth inhibition above about 70%; inactive means the rest.
# Experiments:
# [1] = NCI Yeast Anticancer Drug Screen. Data for the mec2-1 strain (AID 157); conditions: S. cerevisiae mec2-1 strain, stronger effect = higher value
# Summary of the method: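 Cells of the genetically defined mec2-1 yeast strain are incubated with test compound. Inhibition of growth is calculated against vehicle-treated controls.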
# [2] = NCI Yeast Anticancer Drug Screen. Data for the rad14 strain (AID 159);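 further: 0% = growth of vehicle-treated control cultures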; conditions: S. cerevisiae rad14 strain growth inhibition, stronger effect = higher value
# Summary of the method: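 Inhibition of growth is reported for a repair-deficient yeast mutant following compound treatment, calculated relative to cultures that received vehicle.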
# [3] = NCI Yeast Anticancer Drug Screen. Data for the sgs1 mgt1 strain (AID 161);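 further: 0% = growth of cultures given vehicle only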; conditions: S. cerevisiae sgs1 mgt1 strain, stronger effect = higher value
# Summary of the method: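 Inhibition of yeast growth, normalised to vehicle-treated controls, is reported for a strain bearing genetic alterations in DNA damage repair.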
# [4] = NCI Yeast Anticancer Drug Screen. Data for the CLN2oe strain (AID 163);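 further: 0% = growth of vehicle-only control cultures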; conditions: S. cerevisiae CLN2oe strain, stronger effect = higher value
# Summary of the method: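 Strain altered in cell-cycle control, incubated with compound; growth compared to solvent-treated controls.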
# [5] = NCI Yeast Anticancer Drug Screen. Data for the cln2 rad14 strain (AID 165);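 further: 0% = growth equal to vehicle treated cultures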; conditions: S. cerevisiae cln2 rad14 strain, stronger effect = higher value
# Summary of the method: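 The screen exposed genetically defined yeast (cln2 rad14) to test compounds and scored growth inhibition relative to vehicle-treated controls.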
# [6] = NCI Yeast Anticancer Drug Screen. Data for the bub3 strain (AID 167); conditions: S. cerevisiae bub3 mutant strain, stronger effect = higher value
# Summary of the method: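 Mutant yeast screening strain plus compound; vehicle-treated cultures serve as the 0% inhibition reference.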
# [7] = NCI Yeast Anticancer Drug Screen. Data for the wt2 strain (AID 169); conditions: S. cerevisiae wt2 strain growth inhibition, stronger effect = higher value
# Summary of the method: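 Steps: yeast strain treated with compound; growth recorded; inhibition calculated relative to cultures given vehicle alone.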
# [8] = NCI Yeast Anticancer Drug Screen. Data for the mlh1 strain (AID 171);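 further: 0% = growth of vehicle-treated control cultures of the same strain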; conditions: S. cerevisiae mlh1 strain growth inhibition, stronger effect = higher value
# Summary of the method: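 Yeast screen: mutant strain plus compound, growth scored against vehicle control wells.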
# [9] = NCI Yeast Anticancer Drug Screen. Data for the sgs1 strain (AID 173);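 further: 0% = growth of vehicle-only control cultures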; conditions: S. cerevisiae sgs1 mutant, stronger effect = higher value
# Summary of the method: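 Inhibition of yeast growth served as the measure. The mutant strain was treated with each compound, and growth was normalised to cultures receiving vehicle alone.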
# [10] = NCI Yeast Anticancer Drug Screen. Data for the mlh1 rad18 strain (AID 175); conditions: S. cerevisiae mlh1 rad18 strain growth inhibition, stronger effect = higher value
# Summary of the method: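 Compound-treated yeast growth, normalised to vehicle controls. Strain bears defined DNA repair mutations.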
# [11] = NCI Yeast Anticancer Drug Screen. Data for the rad18 strain (AID 177); conditions: S. cerevisiae rad18 mutant growth inhibition, stronger effect = higher value
# Summary of the method: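 Inhibition values reflect reduced yeast growth compared with vehicle-treated controls, using a strain engineered with a DNA damage repair defect.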
# [12] = NCI Yeast Anticancer Drug Screen. Data for the wt1 strain (AID 149);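 further: 0% = growth of vehicle-treated wt1 cultures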; conditions: S. cerevisiae wt1 strain (SPY 50644) growth inhibition, stronger effect = higher value
# Summary of the method: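 Each compound is tested on wt1 yeast and the loss of growth versus vehicle gives the inhibition value.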
# [13] = NCI Yeast Anticancer Drug Screen. Data for the rad50EPP+ strain (AID 151);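 further: 0% = growth of vehicle-treated control cultures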; conditions: S. cerevisiae rad50 mutant strain, stronger effect = higher value
# Summary of the method: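 Strain rad50EPP+; compound exposure; % growth inhibition vs vehicle.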
# [14] = NCI Yeast Anticancer Drug Screen. Data for the mgt1 strain (AID 153); conditions: S. cerevisiae mgt1 mutant growth inhibition, stronger effect = higher value
# Summary of the method: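 Read-out: yeast growth inhibition vs vehicle control. Strain mgt1, drawn from a panel altered in DNA damage repair or cell cycle control.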
# [15] = NCI Yeast Anticancer Drug Screen. Data for the rad50 strain (AID 155);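 further: 0% = growth of vehicle-only cultures of the same strain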; conditions: S. cerevisiae rad50 strain growth inhibition, stronger effect = higher value
# Summary of the method: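 Vehicle-treated cultures provide the reference for the growth inhibition reported for compound-exposed, repair-deficient yeast.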
# [16] = at 5.0 µM (retest, dose inferred, filed as 0.5)
# [17] = at 50.0 µM (retest, dose inferred, filed as 5.0)
smiles,measurement,setting,value
CCN(CC)c1cccc(Nc2nc3ccccc3s2)c1,growth inhibition,[1]; at 100.0 µM,8%
same,growth inhibition,[2]; at 1.2 µM,7%
same,growth inhibition,[2]; at 3.7 µM,7%
same,growth inhibition,[2]; at 11.0 µM,7%
same,growth inhibition,[2]; at 33.0 µM,7%
same,growth inhibition,[2]; at 100.0 µM,7%
same,growth inhibition,[3]; [16],3%
same,growth inhibition,[3]; [17],21%
same,growth inhibition,[3]; at 50.0 µM,17.4%
same,growth inhibition,[4]; at 1.2 µM,-3%
same,growth inhibition,[4]; at 3.7 µM,1%
same,growth inhibition,[4]; at 11.0 µM,-1%
same,growth inhibition,[4]; at 33.0 µM,-4%
same,growth inhibition,[4]; at 100.0 µM,-10%
same,growth inhibition,[5]; [16],-9%
same,growth inhibition,[5]; [17],-1%
same,growth inhibition,[5]; at 50.0 µM,-7.1%
same,growth inhibition,[6]; at 1.2 µM,0%
same,growth inhibition,[6]; at 3.7 µM,-1%
same,growth inhibition,[6]; [16],32%
same,growth inhibition,[6]; at 11.0 µM,5%
same,growth inhibition,[6]; at 33.0 µM,14%
same,growth inhibition,[6]; [17],83% (active)
same,growth inhibition,[6]; at 50.0 µM,89.8% (active)
same,growth inhibition,[6]; at 100.0 µM,30%
same,growth inhibition,[7]; at 1.2 µM,-1%
same,growth inhibition,[7]; at 3.7 µM,-1%
same,growth inhibition,[7]; at 11.0 µM,-1%
same,growth inhibition,[7]; at 33.0 µM,-2%
same,growth inhibition,[7]; at 100.0 µM,-3%
same,growth inhibition,[8]; at 1.2 µM,10%
same,growth inhibition,[8]; at 3.7 µM,9%
same,growth inhibition,[8]; at 11.0 µM,10%
same,growth inhibition,[8]; at 33.0 µM,9%
same,growth inhibition,[8]; at 100.0 µM,8%
same,growth inhibition,[9]; at 1.2 µM,8%
same,growth inhibition,[9]; at 3.7 µM,7%
same,growth inhibition,[9]; at 11.0 µM,7%
same,growth inhibition,[9]; at 33.0 µM,7%
same,growth inhibition,[9]; at 100.0 µM,5%
same,growth inhibition,[10]; [16],4%
same,growth inhibition,[10]; [17],20%
same,growth inhibition,[10]; at 50.0 µM,25.1%
same,growth inhibition,[11]; at 1.2 µM,7%
same,growth inhibition,[11]; at 3.7 µM,7%
same,growth inhibition,[11]; at 11.0 µM,6%
same,growth inhibition,[11]; at 33.0 µM,3%
same,growth inhibition,[11]; at 100.0 µM,1%
CN(C)CCn1c2ccccc2c2nc3cc4ccccc4cc3nc21,growth inhibition,[12]; at 1.2 µM,15%
same,growth inhibition,[12]; at 3.7 µM,23%
same,growth inhibition,[12]; at 11.0 µM,28%
same,growth inhibition,[12]; at 33.0 µM,78% (active)
same,growth inhibition,[12]; at 100.0 µM,98% (active)
same,growth inhibition,[13]; at 1.2 µM,0%
same,growth inhibition,[13]; at 3.7 µM,38%
same,growth inhibition,[13]; at 11.0 µM,88% (active)
same,growth inhibition,[13]; at 33.0 µM,94% (active)
same,growth inhibition,[13]; at 100.0 µM,97% (active)
same,growth inhibition,[14]; at 1.2 µM,-2%
same,growth inhibition,[14]; at 3.7 µM,4%
same,growth inhibition,[14]; at 11.0 µM,14%
same,growth inhibition,[14]; at 33.0 µM,69%
same,growth inhibition,[14]; at 100.0 µM,98% (active)
same,growth inhibition,[15]; at 1.2 µM,12%
same,growth inhibition,[15]; at 3.7 µM,34%
same,growth inhibition,[15]; [16],48%
same,growth inhibition,[15]; at 11.0 µM,85% (active)
same,growth inhibition,[15]; at 33.0 µM,95% (active)
same,growth inhibition,[15]; [17],95% (active)
same,growth inhibition,[15]; at 50.0 µM,89% (active)
same,growth inhibition,[15]; at 100.0 µM,98% (active)
same,growth inhibition,[1]; at 1.2 µM,-18%
same,growth inhibition,[1]; at 3.7 µM,-10%
same,growth inhibition,[1]; [16],26%
same,growth inhibition,[1]; at 11.0 µM,14%
same,growth inhibition,[1]; at 33.0 µM,70% (active)
same,growth inhibition,[1]; [17],99% (active)
same,growth inhibition,[1]; at 50.0 µM,86.6% (active)
same,growth inhibition,[1]; at 100.0 µM,98% (active)
same,growth inhibition,[2]; at 1.2 µM,-4%
same,growth inhibition,[2]; at 3.7 µM,7%
same,growth inhibition,[2]; at 11.0 µM,28%
same,growth inhibition,[2]; at 33.0 µM,80% (active)
same,growth inhibition,[2]; at 100.0 µM,99% (active)
same,growth inhibition,[3]; [16],10%
same,growth inhibition,[3]; [17],91% (active)
same,growth inhibition,[3]; at 50.0 µM,88% (active)
same,growth inhibition,[4]; at 1.2 µM,0%
same,growth inhibition,[4]; at 3.7 µM,3%
same,growth inhibition,[4]; at 11.0 µM,21%
same,growth inhibition,[4]; at 33.0 µM,57%
same,growth inhibition,[4]; at 100.0 µM,98% (active)
same,growth inhibition,[5]; [16],30%
same,growth inhibition,[5]; [17],94% (active)
same,growth inhibition,[5]; at 50.0 µM,84.3% (active)
same,growth inhibition,[6]; at 1.2 µM,-13%
same,growth inhibition,[6]; at 3.7 µM,10%
same,growth inhibition,[6]; [16],13%
same,growth inhibition,[6]; at 11.0 µM,3%
same,growth inhibition,[6]; at 33.0 µM,72% (active)
same,growth inhibition,[6]; [17],95% (active)
same,growth inhibition,[6]; at 50.0 µM,87.6% (active)
same,growth inhibition,[6]; at 100.0 µM,98% (active)
same,growth inhibition,[7]; at 1.2 µM,18%
same,growth inhibition,[7]; at 3.7 µM,15%
same,growth inhibition,[7]; at 11.0 µM,27%
same,growth inhibition,[7]; at 33.0 µM,77% (active)
same,growth inhibition,[7]; at 100.0 µM,98% (active)
same,growth inhibition,[8]; at 1.2 µM,2%
same,growth inhibition,[8]; at 3.7 µM,9%
same,growth inhibition,[8]; at 11.0 µM,33%
same,growth inhibition,[8]; at 33.0 µM,80% (active)
same,growth inhibition,[8]; at 100.0 µM,98% (active)
same,growth inhibition,[9]; at 1.2 µM,-2%
same,growth inhibition,[9]; at 3.7 µM,5%
same,growth inhibition,[9]; at 11.0 µM,25%
same,growth inhibition,[9]; at 33.0 µM,85% (active)
same,growth inhibition,[9]; at 100.0 µM,98% (active)
same,growth inhibition,[10]; [16],34%
same,growth inhibition,[10]; [17],98% (active)
same,growth inhibition,[10]; at 50.0 µM,71.2% (active)
same,growth inhibition,[11]; at 1.2 µM,-11%
same,growth inhibition,[11]; at 3.7 µM,-10%
same,growth inhibition,[11]; at 11.0 µM,11%
same,growth inhibition,[11]; at 33.0 µM,87% (active)
same,growth inhibition,[11]; at 100.0 µM,98% (active)
